Results reported in PubChem BioAssay (EPA / NIEHS).
Records with an inconclusive call do not appear. Where a structure was tested more than once in an assay, its records may differ in their call. The source made the active and inactive calls. How the source made its calls: active means hit-call score of the fitted dose curve at least 0.9, where 1 is the maximum; inconclusive means response in the unintended direction; inactive means score below 0.9. Peptide text beside a SMILES is read from it.

Columns and labels:
[1] = ATG_XTT_Cytotoxicity: Cytotoxicity Assessment in the Attagene TRANS-FACTORIAL HepG2 Assay (AID 2283584)
Procedure, shortened: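 Transfect HepG2 with GAL4-UAS reporter units, dose compound, incubate 24 h, then measure viable cell number by XTT. Fit concentration response against DMSO baseline.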

[2] = TOX21_p53_BLA_p2_viability: Viability Assessment in the Tox21 HCT-116 p53 Agonism Beta-lactamase Assay, Phase 2 (AID 2283591);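 further: compound exposure lasted 16 h at 37 °C; actives lower the ATP signal meaning cytotoxicity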
Procedure, shortened: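 HCT-116 p53-bla cells (4000/well) rested 5 h at 37C, then received compounds in DMSO (217-fold dilution) for 16 h at 37C, 5% CO2. After the CCF4 read, CellTiter-Glo was added; ATP luminescence was read after 30 min at room temperature.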

SMILES	outcome [1]	outcome [2]	AC50 [2]
CCCCOCC(C)O (stereo unspecified)	inactive	inactive	–
CC1CCC(=O)C1=O (stereo unspecified)	inactive	–	–
O=C(O)c1ccc2c(c1)C(=O)OC2=O	inactive	inactive	–
c1ccc(Nc2cccc3ccccc23)cc1	inactive	–	–
CCc1cccc(C)c1N(C(=O)CS(=O)(=O)O)C(C)COC (stereo unspecified)	inactive	–	–
C=CC(C)(CCC=C(C)C)OC(=O)C=Cc1ccccc1 (stereo unspecified)	inactive	inactive	–
COc1ccc(C(=O)/C(Br)=C\C(=O)O)cc1	inactive	–	–
CC1CCC(C(C)(C)S)C(=O)C1 (stereo unspecified)	inactive	–	–
Cc1ccc(C)c(OCCCC(C)(C)C(=O)O)c1	inactive	–	–
CCCCCCOc1ccc(N)cc1	inactive	–	–
COC(C=C(C)CCC=C(C)C)OC	inactive	inactive	–
CC(=O)CC(=O)Nc1ccccc1C	inactive	inactive	–
Cn1cccc1	inactive	–	–
CC(C)(c1ccccc1)c1ccc(Nc2ccc(C(C)(C)c3ccccc3)cc2)cc1	inactive	inactive	–
CC(C)C(=O)OCCOc1ccccc1	inactive	inactive	–
CC=CC(=O)OCC(C)C	inactive	–	–
Cc1ccc2c(c1)CCCN2	inactive	–	–
Oc1c(Cl)cc(Cl)c(Cl)c1Cl	inactive	inactive	–
CCCCCC[C@@H](O)C/C=C\CCCCCCCC(=O)OCC(O)CO (stereo partly specified)	inactive	–	–
COC(=O)c1ccc(C(=O)OC)c(C(=O)OC)c1	inactive	–	–

SMILES	outcome [1]	outcome [2]	AC50 [2]
CCCCC(CC)COS(=O)(=O)O (stereo unspecified)	inactive	–	–
COc1cc(O)c(C(=O)c2ccccc2)cc1S(=O)(=O)O	inactive	–	–
COC(=O)[C@H](Cc1ccccc1)NC(=O)[C@@H](N)CC(=O)O (H-Asp-Phe-OMe)	inactive	inactive	–
CC(C)=CCCC(C)=CC#N	inactive	inactive	–
CC1OC(=O)C(C)OC1=O (stereo unspecified)	inactive	inactive	–
CCCCCCCCCCCCC	inactive	inactive	–
C=CCCCCCCCCO	inactive	inactive	–
C=CCNCC=C	inactive	inactive	–
CC(CC=O)CC(C)(C)C (stereo unspecified)	inactive	inactive	–
NC(=O)Nc1ccccc1	inactive	inactive	–
O=C(Cl)c1c(Cl)c(Cl)c(C(=O)Cl)c(Cl)c1Cl	inactive	inactive	–
O=S(=O)(O)c1ccc(Nc2nc(Nc3ccc(C=Cc4ccc(Nc5nc(Nc6ccc(S(=O)(=O)O)cc6)nc(N(CCO)CCO)n5)cc4S(=O)(=O)O)c(S(=O)(=O)O)c3)nc(N(CCO)CCO)n2)cc1	inactive	inactive	–
COc1ccc(-c2coc3cc(O)cc(O)c3c2=O)cc1	inactive	inactive	68.5 µM (active)
CCCCNS(=O)(=O)c1ccc(C)cc1	inactive	inactive	–
CCN1CCCC1=O	inactive	inactive	–
CC(CC(C)C)=NO	inactive	inactive	–
CCCCCCC=O	inactive	inactive	–
O=C(O)/C=C/c1ccccc1	inactive	inactive	–
C=C(C)C1CC=C(C)CC1 (stereo unspecified)	inactive	inactive	–
CCCCCCO	inactive	inactive	–

SMILES	outcome [1]	outcome [2]	AC50 [2]
Oc1ccccc1Cc1ccccc1O	inactive	inactive	–
CC(C)CCCCCOC(=O)CS	inactive	inactive	–
CCCCCCCCCCCCCCCCCCOS(=O)(=O)O	inactive	inactive	–
C/C=C/C=C/CCCCCCCO	inactive	inactive	–
CC(C)OC(=O)c1ccccc1	inactive	inactive	–
N=C1C=CC(=C(c2ccc(N)cc2)c2ccc(N)cc2)C=C1	inactive	inactive	–
N#CC1(N)CCCCC1	inactive	inactive	–
C[Si](C)(C)N[Si](C)(C)C	inactive	inactive	–
CCCCCCCCCC(C)=O	inactive	inactive	–
CCCCCCCCCCCCCC(=O)OC(C)C	inactive	inactive	–
COc1ccc(C(=O)c2ccccc2)c(O)c1	inactive	inactive	–
CC(C)CC(=O)OCc1ccccc1	inactive	inactive	–
C=C(C)[C@@H]1CC=C(C)CC1	inactive	inactive	–
CCCC(CC)c1ccccc1 (stereo unspecified)	inactive	inactive	–
CC(C)[N+](C)(CCOC(=O)C1c2ccccc2Oc2ccccc21)C(C)C	inactive	inactive	–
CCCCC(CC)COC(=O)/C=C/c1ccc(OC)cc1 (stereo unspecified)	inactive	inactive	–
CC1=CCC(C(C)C)C=C1 (stereo unspecified)	inactive	inactive	–
C=C(C)C(=O)OCCCCCCCCCCCC	inactive	inactive	–
CC(=O)OC(C)c1ccccc1 (stereo unspecified)	inactive	inactive	–
CCCCCCCOC(=O)c1ccc(O)cc1	inactive	–	–
